Results published in PubChem BioAssay (NCI).
The panel holds about 79,000 compounds, 15% with a hit somewhere; the sample as a whole holds those more often. Rule as the data show it: active = growth inhibition above about 70%; inactive = the rest.

Columns and labels:
[1] = NCI Yeast Anticancer Drug Screen. Data for the rad50 strain (AID 155);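 also: 0% = growth of vehicle-only cultures of the same strain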; conditions: S. cerevisiae rad50 strain growth inhibition; at 50.0 µM; active compounds read high
In short: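 Vehicle-treated cultures provide the reference for the growth inhibition reported for compound-exposed, repair-deficient yeast.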

[2] = NCI Yeast Anticancer Drug Screen. Data for the mec2-1 strain (AID 157); conditions: S. cerevisiae mec2-1 strain, at 50.0 µM, active compounds read high
In short: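 Test agents were screened against the mec2-1 yeast strain, with defined DNA repair or cell cycle alteration. Growth was scored as inhibition against vehicle-only controls.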

[3] = NCI Yeast Anticancer Drug Screen. Data for the mlh1 rad18 strain (AID 175); conditions: S. cerevisiae mlh1 rad18 strain growth inhibition; at 50.0 µM; active compounds read high
In short: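 In this whole-cell yeast screen, a strain with altered DNA damage repair is challenged with compound, and its growth is measured against matched vehicle-treated controls.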

[4] = NCI Yeast Anticancer Drug Screen. Data for the sgs1 mgt1 strain (AID 161);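 also: 0% = growth of cultures given vehicle only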; conditions: S. cerevisiae sgs1 mgt1 strain, at 50.0 µM, active compounds read high
In short: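 Read-out: growth inhibition vs vehicle controls. Cells: mutant yeast strain deficient in DNA damage repair.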

[5] = NCI Yeast Anticancer Drug Screen. Data for the cln2 rad14 strain (AID 165);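 also: 0% = growth equal to vehicle treated cultures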; conditions: S. cerevisiae cln2 rad14 strain, at 50.0 µM, active compounds read high
In short: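 Growth of compound-exposed yeast (cln2 rad14 genotype) measured and expressed as inhibition relative to vehicle.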

[6] = NCI Yeast Anticancer Drug Screen. Data for the bub3 strain (AID 167); conditions: S. cerevisiae bub3 mutant strain, at 50.0 µM, active compounds read high
In short: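 Mutant yeast screening strain plus compound; vehicle-treated cultures serve as the 0% inhibition reference.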

Measured: growth inhibition

CC1C2C=CC1C(c1c3ccc(=O)cc-3oc3cc(O)ccc13)C2C(=O)O (stereo unspecified)
inactive: [1] -4.85% | [2] 2.15% | [3] 21.4%

NC(=NC1CCCCCCCCCCC1)N[N+](=O)[O-]
inactive: [1] 36.1% | [2] 9.6% | [3] 12.3%

COc1ccc(C(=O)OC2CC3CCC(C2)N3)cc1OC (stereo unspecified)
inactive: [1] 7.25% | [2] -19.8% | [3] 22.8%

C/C=C1\CN2CCC1CC2C(O)c1ccnc2ccc(O)cc12 (stereo unspecified)
inactive: [1] -3.6% | [2] -13.7% | [3] 32.2%

Cc1ccc(-c2cc(Cl)c3cc(S(=O)(=O)F)ccc3n2)cc1
inactive: [1] -4% | [2] -16.6% | [3] -9.1%

Cc1ccc(-n2c(=S)[nH]c3ccccc3c2=O)cc1F
inactive: [1] -23.9% | [2] -25.9% | [3] -18.1%

CC(C)NCc1ccccc1
inactive: [1] -4.25% | [4] 19.5% | [5] 9.8% | [6] 7.35% | [3] -6.05%

COc1ccccc1NC1=NCCS1
inactive: [1] 20.9% | [2] -12.9% | [3] 15.4%

O=C(CCN1CC=C(c2ccccc2)CC1)NCc1ccccc1
inactive: [1] 5% | [2] -6.8% | [3] 8.55%

COc1cccc(N=C(N)N[N+](=O)[O-])c1
inactive: [1] -13.2% | [2] -32% | [3] -7.25%

CCCOP(=O)(CCl)OCCC
inactive: [1] -7.8% | [2] -5.05% | [3] 8.25%

CN1C2c3ccccc3C3C4c5ccccc5C(C31)C(C2[N+](=O)[O-])N4C (stereo unspecified)
inactive: [1] -12.8% | [2] -30.8% | [3] -13.5%

O=C(/C=C/c1ccccc1)NCCc1cnc[nH]1
inactive: [1] 0.65% | [2] 1.55% | [3] 16.4%

Brc1ccc(C[N+]23CCN(CC2)CC3)cc1
inactive: [1] -14.2% | [2] -35.1% | [3] -16%

C[N+]1([O-])C2CCC1CC(OC(=O)C(O)c1ccccc1)C2 (stereo unspecified)
inactive: [1] 1.45% | [2] -21.2% | [3] 3.4%

COc1ccc(-n2c(=S)[nH]c3ccccc3c2=O)cc1
inactive: [1] -10.5% | [2] -9.7% | [3] 4.8%

COc1ccc(S(=O)(=O)F)cc1NC(=O)c1ccc2ccccc2c1O
inactive: [1] 6.4% | [2] 7.75% | [3] 41.6%

COc1ccc(C(C)(C)CC(C)(C)C)cc1
inactive: [1] 39% | [2] 2.55% | [5] 12.1% | [3] -0.85%

Cc1cccc(-c2cc(Cl)c3cc(S(=O)(=O)F)ccc3n2)c1
inactive: [1] -1.1% | [2] -25.4% | [3] -33.4%

c1ccc2c(c1)O[As](O[As]1Oc3ccccc3O1)O2
inactive: [1] -4.2% | [2] 4.75% | [3] 10.2%

Clc1cccc(NC2=NCCS2)c1
inactive: [1] -7.35% | [2] -32.6% | [3] -40.8%

[C-]#[O+].[C-]#[O+].[C-]#[O+].[C-]#[O+].[Cr].c1ccc([PH+](CC[PH+](c2ccccc2)c2ccccc2)c2ccccc2)cc1
inactive: [1] 11.7% | [2] 4.85% | [5] 15.2% | [3] 20.4%

O=[N+]([O-])c1ccc(C[N+]23CCN(CC2)CC3)cc1
inactive: [1] 5.9% | [2] -16.7% | [3] 3.8%

Cc1ccc(-n2c(=S)[nH]c3ccccc3c2=O)cc1
inactive: [1] -8.7% | [2] -7.95% | [3] -20.9%

O=C(Nc1cc(Cl)c(Cl)cc1Cl)C(=O)C1C(=O)NC(=S)NC1=O
inactive: [1] 0.35% | [2] -8.2% | [5] 9.75% | [6] 12.9% | [3] -22.4%

CNCC(C)c1ccccc1OC (stereo unspecified)
inactive: [1] -9.6% | [2] -6.7% | [5] 26.4% | [6] 13.3% | [3] -5.9%
